This excerpt belongs to a sample that is enriched for hits.
RE007 growth inh = less growth of the S. pombe RE007 Vpr strain; 0.21% of 360,000 active; AID 651644; S. pombe RE007 Vpr strain, BacTiter-Glo ATP luminescence, 24 h; Potency, µM (titrated, usually from 92.2 µM), actives largely listed as inhibitors; active = well fitted falling curve with a large enough effect; inconclusive = small, poorly fitted or top-dose-only effect; inactive = no such curve, though single readings can be large or run the other way; note: nearly all actives have a fitted effect of over 50% in size
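Fission yeast strain RE007, carrying one chromosomally integrated HIV-1 vpr copy, was seeded at OD 0.01 in PMG+AL medium with 23 nL pinned compound. After 24 h at 30 °C and 99% humidity, viability was read by BacTiter-Glo luminescence.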
Tb PYK inh = inhibitors of Trypanosoma brucei pyruvate kinase. AID 624173. Q57TT1. TbPYK enzyme, Kinase-Glo Plus ATP luminescence, 45 min. 0.12% of 410,000 active. Potency, µM (highest dose often 76.8 µM), usual class: inhibitors; note: nearly all actives have a fitted effect of over 50% in size
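Activity of T. brucei pyruvate kinase was followed by Kinase-Glo Plus luminescence after the enzyme reacted 45 min at room temperature with 130 uM ADP (final) and substrate. Test compounds were added before ADP at multiple concentrations.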
LmPK inhibitor = LmPK (Leishmania mexicana) enzyme inhibition. Q27686. purified LmPK, Kinase-Glo ATP luminescence, 1 h. Potency, µM (series often up to 57.5 µM), actives largely listed as inhibitors. 0.37% of 290,000 active. AID 1721
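Kinase-Glo luminescence read after 1 h RT reaction of 0.1 nM LmPK with 0.5 mM PEP and 0.1 mM ADP. Activity scaled between uninhibited and enzyme-free controls.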
Shiga inhibitor = Shiga toxin inhibition | inhibition, % at 38.7 µM | Vero cells, Shiga toxin protein synthesis inhibition reporter | 9.2% of 290,000 active | AID 2315; in the data active = inhibition mostly above about 28%, no sharp cut-off; inactive = mostly below about 43%
Cycloheximide cs = affects cycloheximide protein synthesis inhibition readout, counter-screen; cell reporter, cycloheximide protein synthesis inhibition counterscreen; max response, %; 12% of 300,000 active; AID 2314; in the data active = max response mostly above about 13%, no sharp cut-off; inactive = mostly below about 14%; note: read at 38.3 µM for the half of the compounds with a filed dose
FBPA Giardia inh = inhibitors of Giardia lamblia fructose-1,6-bisphosphate aldolase; A8B2U2; purified Giardia FBPA; Potency, µM (doses to about 59.6 µM), usual class: inhibitors; 0.71% of 290,000 active; AID 2451; note: nearly all actives have a fitted effect of over 55% in size
Target sequence (A8B2U2 whole entry, looked up): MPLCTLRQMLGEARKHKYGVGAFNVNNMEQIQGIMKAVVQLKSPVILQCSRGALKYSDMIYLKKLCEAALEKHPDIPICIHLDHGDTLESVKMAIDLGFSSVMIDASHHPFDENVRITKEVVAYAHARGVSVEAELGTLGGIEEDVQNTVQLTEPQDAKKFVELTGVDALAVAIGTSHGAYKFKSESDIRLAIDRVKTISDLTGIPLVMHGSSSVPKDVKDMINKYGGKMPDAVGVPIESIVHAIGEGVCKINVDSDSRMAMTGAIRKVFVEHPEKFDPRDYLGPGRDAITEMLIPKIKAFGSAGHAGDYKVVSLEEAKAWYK
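40 nM FBPA preincubated 10 min at RT with compound (up to 57.5 uM final), then substrate plus GAPDH/TPI/NAD/arsenate coupling and diaphorase/resazurin added. Fluorescence read after 20 min at RT, 525/598 nm.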
Numbers stand for hits; 0 = inactive; ? = inconclusive; - = not tested or not shown; [ ] = another dose, or the depositor's remark. Unless noted, calls come from the whole dose curve; as a rule, active = well fitted curve in the direction sought with a large enough effect; inconclusive = small, poorly fitted or top-dose-only effect, or another doubt; inactive = no such curve, though single readings can be large; an effect the other way counts as inactive or inconclusive.

SMILES	RE007 growth inh	Tb PYK inh	LmPK inhibitor	Shiga inhibitor	Cycloheximide cs	FBPA Giardia inh
CC(C)(C)c1cc(N2CCOCC2)n2ncc(-c3ccc(Cl)cc3)c2n1	0	0	0	0	31	0
Cc1c(-c2ccc(Cl)cc2)oc(=O)c2c(N)n(-c3ccccc3)nc12	0	0	0	0	24	0
Cc1cccc(N2CCN(C(=O)c3cc4ccc5cccnc5c4[nH]3)CC2)c1C	-	0	-	-	-	-
Cc1cnn(-c2cc(N/N=C/c3ccccc3F)ncn2)c1	0	0	0	0	0	0
N=c1c2ccccc2nnn1-c1ccc(C(F)(F)F)cc1	0	0	0	75.9	39.9	0
NS(=O)(=O)c1ccc2nc(NC(=O)Nc3ccccc3F)sc2c1	0	0	0	104.6	49.6	0
CC1(C)Cc2c(c(N3CCCC3)nc3sc(C(=O)Nc4ccccc4)c(N)c23)CO1	0	0	0	80	41	-
CC1CCCCC1NC(=S)Nc1ccc(Cl)cc1Cl (configuration not stated)	0	0	0	31	0	0
Cc1ccc(NC(=O)CSc2nnc(-c3ccco3)o2)cc1	0	0	0	0	0	0
COc1cccc(NC(=S)/C(=C(\[O-])c2ccc(C)c([N+](=O)[O-])c2)[n+]2ccccc2)c1	0	0	0	51.5	39.4	?
O=C1CC(c2ccco2)CC(O)=C1C=Nc1ccc(Br)cc1 (configuration not stated)	?	0	0	0	0	0
O=C(Nc1ccccc1)C1=C[C@H](c2csc3ccccc23)C[C@H](OCCCCO)O1	0	0	0	0	12.0	0
C=C1CC[C@H](O)C/C1=C/C=C1\CCC[C@]2(C)[C@@H]([C@H](C)/C=C/[C@H](C)C(C)C)CC[C@@H]12	0[18.4 µM]	0	-	-	-	-
O=C(N/N=C/c1cccc(O)c1)c1ccc(COc2cccc3cccnc23)cc1	0	0	0	34.5	21.0	0
O=C(Nc1ccccc1)C1=C[C@@H](c2ccc(Br)cc2)C[C@@H](OCCCCO)O1	0	0	0	86.1	52.0	0
COc1cccc(-n2ccnc2SCC(=O)Nc2c(C)cc(C)cc2C)c1	-	0	-	-	-	-
CCN(CC)c1ccc(/C=C/C(=O)c2cccnc2)cc1	0	0	0	0	0	0
CC(=O)COc1ccc2c3c(c(=O)oc2c1C)CCCCC3	0	0	0	64	19	0
COc1ccc(C(C(C(=O)c2cccs2)N2CCOCC2)N2CCOCC2)cc1OC (configuration not stated)	0	0	0	0	16	0
NC(=O)C1CC(=O)N(c2ccc(OCc3ccccc3Cl)cc2)C1 (configuration not stated)	0	0	0	24.5	22.8	0
Cc1cccc(C)c1OCC(=O)Nc1ccc(Cl)cc1C(=O)c1ccccc1	-	0	-	-	-	-
Cc1ccccc1C(=O)Nc1cccc(NC(=O)c2ccc(C(C)(C)C)cc2)c1	-	0	-	-	-	-
COc1ccc(/C=N/N2CCN(C)CC2)cc1OC	0	0	0	0	0	0
COc1cc([N+](=O)[O-])ccc1NC(=S)NCc1ccccn1	0	0	0	0	0	0
C/C(=N\NC(=O)Nc1ccccc1)c1ccc2ccccc2c1	0	0	0	0	0	0
SMILES	RE007 growth inh	Tb PYK inh	LmPK inhibitor	Shiga inhibitor	Cycloheximide cs	FBPA Giardia inh
O=C(Nn1cnc2ccccc2c1=O)c1cccc(Cl)c1	0	0	0	0	44	0
COc1ccccc1NC(=O)c1oc2ccccc2c1NC(=O)c1ccc(S(=O)(=O)N(C)C)cc1	-	0	-	-	-	-
CS(=O)(=O)N(CC(=O)Nc1ccc2c(c1)OCCO2)Cc1ccc(Cl)cc1	0	0	0	33	22	0
O=C(NCc1cccc(Cl)c1)NCc1noc2ccccc12	-	0	-	-	-	-
O=c1cc(-c2ccccc2)oc2ccc(O)cc12	0	0	0	64	32	0
COCCCNC(=S)NNC(=S)Nc1ccccc1	0	0	0	40.0	26.9	0
COc1ccc(CCNC(=S)NC(=O)c2ccc(Br)cc2)cc1OC	0	0	0	0	0	0
CCOc1cc(NC(=S)Nc2ccccc2)c(OCC)cc1NC(=O)c1ccc(OC)cc1	0	0	0	0	21	0
Cc1ccc(C(O)C(=O)c2ccco2)cc1 (configuration not stated)	0	0	-	-	-	-
CCCn1c(/C=C/c2ccccc2)nc2ccccc21	0	0	?	106	26	0
C/C(=N\Nc1cccc(C(=O)O)c1)c1cc2ccccc2o1	0	0	0	198.3	71.5	0
COc1cc2c(cc1NC(=O)CCC(=O)O)oc1ccccc12	0	0	0	0	0	0
CSc1ncccc1C(=O)Nc1cc(C)ccn1	0	0	0	0	10.8	-
O=C(Nc1scc(-c2ccc(F)cc2)c1C(=O)O)c1ccco1	0	0	?	92	56	0
COC(=O)N[C@@H](/C=C/c1ccccc1)[C@@H](C)[N+](=O)[O-]	-	-	-	-	-	0
Cc1cc(N2CCOCC2)n2ncc(-c3ccccc3)c2n1	0	0	0	100	34	0
C/C(CC(=O)Nc1ccc(Cl)c(C(F)(F)F)c1)=N\NC(=O)c1cccc(O)c1	0	0	0	68	44	0
NC(=S)N/N=C/c1ccccc1OC(=O)c1cc2ccccc2oc1=O	0	0	0	0	0	0
Cc1cc(/C=N\NC(=O)COc2cccc3cccnc23)c(C)n1-c1ccccc1	0	0	0	64	31	0
CCc1cc2c3c(c1)C1(C(=O)N3C(C)(C)CC2C)C(C#N)=C(N)N2C(=C1C#N)Nc1ccccc12 (configuration not stated)	0	0	0	0	0	0
CCCNC(=O)c1noc2c1CCc1ccccc1-2	0	0	0	64	42	0
O=C(NCc1nc2ccccc2[nH]1)c1c(F)cccc1F	-	0	-	-	-	-
CCOc1ccc(NC(=O)Cc2coc3ccc(C)cc23)cc1	-	0	-	-	-	-
CCOc1ccc(-n2c(=O)c3c(C)c(C)sc3n(CC(=O)NCCc3ccccc3)c2=O)cc1	-	0	-	-	-	-
O=C(CCS(=O)(=O)c1cc2c(cc1Cl)NC(=O)CO2)NCCc1ccc(Cl)cc1	-	0	-	-	-	-
c1ccc(C2CCCN(Cc3nc(CC4CC4)no3)CC2)cc1 (configuration not stated)	0	0	0	53	16	0
CCOCCCn1c(SCC(=O)Nc2ccc(C)cc2)nc2ccccc2c1=O	-	0	-	-	-	-
c1ccc(-c2ncc3ccccn23)cc1	0	0	0	0	15.4	?

Screens as filed in PubChem BioAssay.
